Results reported in PubChem BioAssay AID2284330 (EPA ToxCast).
Inconclusive results are not listed. The source made the active and inactive calls. The calls were made as follows: active = hit-call score of the fitted dose curve at least 0.9, where 1 is the maximum; inconclusive = response in the unintended direction; inactive = score below 0.9.

test system: frog Glucocorticoid Receptor (GR), gene 397897; assay: ATG_frGR_EcoTox2: Attagene TRANS-FACTORIAL EcoTox-2 HepG2 Assay for frog Glucocorticoid Receptor (GR)
Description: ATG_EcoTox2 is a cell-based, multiplexed assay created by modifying the existing Attagene TRANS-FACTORIAL system to include a panel of nuclear receptors from some or all the following species: human (Homo sapiens), african clawed frog (Xenopus laevis), rainbow trout (Oncorhynchus mykiss), japanese medaka (Oryzias latipes), and zebrafish (Danio rerio). The ECOTOX2-FACTORIAL format uses HepG2, a human liver cell line, with measurements taken at 24 hours after chemical dosing in a 24-well plate. ATG_frGR_EcoTox2 is one of 29 assay components calculated in the ATG_EcoTox2 assay. It is designed to make measurements of mRNA induction, a form of inducible reporter, as detected with fluorescence intensity signals by Reverse transcription polymerase chain reaction (RT-PCR) and Capillary electrophoresis technology.The assay endpoint ATG_frGR_EcoTox2 was analyzed in the positive analysis fitting direction relative to DMSO as the negative control and baseline of activity. Using a type of inducible reporter, measures of mRNA for gain-of-signal activity can be used to understand the reporter gene at the transcription factor-level as they relate to the gene for glucocorticoid receptor. Furthermore, this assay endpoint can be referred to as a primary readout, because this assay has produced multiple assay endpoints where this one serves a reporter gene function. […]
Human liver HepG2 cells are transiently transfected with multiple reporter transcription units (MRTUs) in 6-well plates using FuGene 6 reagent (Roche; 3 ml FuGene/1 mg DNA). […] A major difference between the CIS and TRANS system is that in CIS activities of endogenous TFs are measured, whereas the TRANS assay evaluates changes in activities of exogenous, chimeric NR-Gal4 proteins. […] The fragments were purified using Qiaquick PCR columns (Qiagen), analyzed on an ABI 3130xL genetic analyzer (Applied Biosystems) with peak positions identified by using a set of X-rhodamine (ROX)-labeled MapMarker1000 molecular weight standards (BioVentures). […]

Row | Compound | outcome
1 | CCCCOCN(C(=O)CCl)c1c(CC)cccc1CC | inactive
2 | O=P(Oc1ccccc1)(Oc1ccccc1)Oc1ccccc1 | inactive
3 | O=S(=O)(O)C(F)(F)C(F)(F)C(F)(F)C(F)(F)C(F)(F)C(F)(F)F | inactive
